A selection: hits, their analogues and other compounds. The true share with any hit is near 13%.
Marburg entry inh: inhibitors of Marburg virus binding or cell entry; Marburg virus pseudotyped entry inhibition, cell reporter; Potency, µM (titrated, usually from 37.8 µM), most hits filed as inhibitors; 300,000 compounds, 1.8% hits; AID 540276; calls by dose curve; tested in HEK293 cells
FMDV antiviral: antivirals against foot and mouth disease virus | FMDV antiviral cell-based qHTS | Potency, µM (highest dose often 57.9 µM), actives largely listed as inhibitors | 410,000 compounds, 1.2% hits; calls by dose curve; tested in HEK293T cells; note: read-out not given here; nearly all actives have a fitted effect of over 45% in size
Cycloheximide cs: affects cycloheximide protein synthesis inhibition readout, counter-screen. cell reporter, cycloheximide protein synthesis inhibition counterscreen. max response, %. 300,000 compounds, 12% hits; in the data active = max response mostly above about 13%, no sharp cut-off; inactive = mostly below about 14%; note: read at 38.3 µM for the half of the compounds with a filed dose
HCV inhibitor: inhibitors of hepatitis C virus infection. 340,000 compounds, 3.4% hits. Potency, µM (titrated, usually from 41.8 µM), hits mostly inhibitors. AID 651820. Huh7.5.1 HCVcc-Cre infection, luciferase reporter, 44 h; active = well fitted inhibition curve with a large enough effect; inconclusive = small, poorly fitted or top-dose-only effect, or another doubt; inactive = no such curve, though single readings can be large or run the other way
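Cells seeded at 1,000/well and cultured 4 h, then compounds added followed by HCVcc-Cre virus (~0.5 moi). After 44 h further culture, luciferase substrate was added, plates held 15 min at room temperature, and luminescence read for 15 sec.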
Lassa entry inh: inhibitors of Lassa virus binding or cell entry; 300,000 compounds, 1.2% hits; Lassa virus pseudotype entry inhibition, cell reporter; Potency, µM (doses to about 37.9 µM), actives largely listed as inhibitors; calls by dose curve; tested in HEK293 cells; note: nearly all actives have a fitted effect of over 50% in size
Shiga inhibitor: blocks Shiga toxin action in Vero cells; Vero cells, Shiga toxin protein synthesis inhibition reporter; inhibition, % at 38.7 µM; 290,000 compounds, 9.2% hits; AID 2315; in the data active = inhibition mostly above about 28%, no sharp cut-off; inactive = mostly below about 43%
A number is an active result; . = inactive; ? = inconclusive; / = not tested or not shown; [ ] = dose if it differs, or a comment.

SMILES	Marburg entry inh	FMDV antiviral	Cycloheximide cs	HCV inhibitor	Lassa entry inh	Shiga inhibitor
CCc1ccc(-c2cc(-c3n[nH]c(=S)n3CC)c3ccccc3n2)cc1	.	/	32	.	?	41
COc1cc(CNCCN2CCOCC2)ccc1OCc1cccc(Cl)c1	?	.	.	8.9µM	?	.
CN(C)C(=O)Oc1ccc(-c2cn3cc(C(F)(F)F)ccc3n2)cc1	.	.	.	.	.	41
CCOC(=O)Cn1nnc(-c2ccc([N+](=O)[O-])cc2)n1	.	.	10.7	.	.	.
CN(C)c1ccc(C(CNS(=O)(=O)c2ccc3ccccc3c2)c2c[nH]c3ccccc23)cc1 (stereo unspecified)	.	.	23	.	.	.
Cc1ccc(C)c(OCCCN2CCc3ccccc3C2)c1	?	.	.	.	?	.
Fc1ccccc1COc1ccc(Br)cc1CNCc1cccnc1	?	?	.	?	?	.
O=C(OC1CCN(CCCl)CC1)C(c1ccccc1)c1ccccc1	10µM	15.8µM	/	31.6µM	/	/
Cc1[nH]n(C(N)=S)c(=O)c1N=Nc1cccc(Cl)c1	/	.	32	.	/	60
COC(=O)/C(=C/c1cccnc1)NC(=O)c1ccccc1	.	.	.	.	.	.
COCc1cc(C)nc2sc(C(=O)Nc3ccc(OC)cc3)c(N)c12	/	.	28.6	?	/	.
Nc1ccc2nc(N3CCOCC3)sc2c1	/	.	41	.	/	140
CCCOc1ccc(-c2nnn(CC(=O)OCC)n2)cc1	.	.	20.2	.	.	.
CCn1c(-c2cc(-c3cccc(OC)c3)nc3ccccc23)n[nH]c1=S	.	.	.	.	.	.
NC(=S)n1[nH]c(-c2ccc([N+](=O)[O-])cc2)c(N=Nc2cccc(Cl)c2)c1=O	?	?	.	13µM	?	.
NC(=O)C(CCc1nc2ccccc2[nH]1)NS(=O)(=O)c1ccccc1 (stereo unspecified)	/	.	/	/	/	/
O=C1/C(=N\S(=O)(=O)c2cccs2)C([n+]2ccccc2)=C([O-])c2ccccc21	/	25µM	.	6.3µM	/	.
COC(=O)C1=C(c2ccc(F)cc2OCc2ccccc2)C[C@@H]2CC[C@H]1N2C(=O)NC(C)C	/	.	/	?	/	/
Cc1cc(C)cc(C(=O)NCc2ccc3c(c2)OCO3)c1	/	.	.	.	/	.
CCc1nn(C(C)C(=O)Nc2cccc(C)c2C)c(=O)c2cc3occc3n12 (stereo unspecified)	.	.	.	11µM	.	.
Cc1ccc(N(CC(=O)N2CCc3ccccc32)C2=NC(=O)CS2)cc1	.	?	.	6.3µM	.	.
CC(=O)c1c(C)[nH]c(C(=O)OCC(=O)N2CCc3ccccc32)c1C	?	.	24	.	?	.
NC(=S)N/N=C/c1ccc2ccccc2c1	?	.	27	.	.	.
CCc1c(C)[nH]n(-c2nc(-c3ccccc3)cs2)c1=O	.	.	.	.	.	.
CCc1nn(C(C)C(=O)NCCN2CCN(c3cccc(C)c3C)CC2)c(=O)c2cc3occc3n12 (stereo unspecified)	?	28µM	.	1.8µM	.	.
SMILES	Marburg entry inh	FMDV antiviral	Cycloheximide cs	HCV inhibitor	Lassa entry inh	Shiga inhibitor
O=C(/C=C/Nc1ccc(F)cc1F)c1cccs1	?	20µM	46.3	.	1.41µM	48.7
COc1cc2c(cc1OC)NC(=O)C2	?	.	/	.	.	/
COc1cccc(C(NC(C)=O)c2nc(-c3ccc4ccccc4c3)cs2)c1 (stereo unspecified)	/	.	/	/	/	/
Cc1cc(N2CCN(C)CC2)nc2ccc(NC(=O)c3ccc(C(C)(C)C)cc3)cc12	?	?	/	/	.	/
O=C(Nc1ccc(N2CCOCC2)nc1)c1ccccc1Cl	.	.	28.8	.	.	.
N#Cc1ccc(C#Cc2ccc3oc4ccccc4c(=O)c3c2)cc1	/	.	/	.	/	/
CCOC(=O)c1ccccc1-c1cn2cc(Cl)ccc2n1	.	.	.	.	.	.
COc1ccccc1C1OC(c2cccc([N+](=O)[O-])c2)=NN1C(C)=O (stereo unspecified)	.	.	.	.	.	.
COc1ccc2c3c([nH]c2c1)C1CC2C(CC(O)C(OC)C2C(=O)O)CN1CC3 (stereo unspecified)	/	.	.	.	/	.
COc1ccc(CCn2c(-c3ccc(C(C)(C)C)cc3)n[nH]c2=S)cc1OC	.	?	.	?	?	.
N#CC1=C(N)C(C#N)(C#N)[C@H](c2ccoc2)[C@H]2CN(Cc3ccccc3)CC=C12	6.31µM	?	.	.	.	.
CCN(CC)c1ccc2c(cc1=O)[C@@H](NC)CCc1cc(OC)c(OC)c(OC)c1-2	4µM	.	.	.	1.1µM	.
OCC(Br)(Br)Br	/	/	.	/	/	.
Cc1ccc(/C=N/NC(=O)c2ccc3c(c2)OCCO3)s1	?	.	37.9	.	?	55.2
CC1CCN(S(=O)(=O)c2cccc(-c3cn4cc(Cl)ccc4n3)c2)CC1	.	.	.	?	.	53
CSc1ccc(CNC(=O)Cc2ccc(NC(=O)C3=C(C)OCCS3)cc2)cc1	/	.	24	?	/	55
CCC1C=CC=CC[C@H](C)[C@@H](O)[C@](C)(O)C(=O)[C@@H](C)[C@H](O)[C@@H](C)C(=O)[C@H](C)[C@@H](O)[C@H](C)C=CC(=O)OC2[C@@H](C)C(CC1)OC1(CC[C@@H](C)C(C[C@H](C)O)O1)[C@@H]2C (stereo partly specified)	/	/	/	0.891µM	/	/
CN1C(=O)C(C)(C)c2cc(S(=O)(=O)N3CCCC3C(=O)NCc3ccc(F)cc3)ccc21 (stereo unspecified)	/	.	.	.	/	.
O=S(=O)(c1ccc2c(c1)OCO2)N1CCN(S(=O)(=O)c2c(F)cccc2F)CC1	/	/	.	/	/	.
COCc1cc(C)nc2sc(C(=O)Nc3ccccc3OC)c(N)c12	?	.	.	?	.	.
CCSc1nnc(-c2c[nH]c3ccccc23)o1	?	.	44	?	.	88
Cc1ccc(N2CN=C(c3ccccc3)NC2=S)cc1	.	/	63.4	.	.	98.4
CC(=O)N1CCC2(CCN(Cc3ccccc3)CC2)CC1	/	.	/	/	/	/
N#CCCn1c(=O)c(-c2cccc(C#N)c2)nc2cnc(Oc3ccccc3)nc21	/	.	/	/	/	/
CC(=O)Nc1nc2c(C)cc(NC(=O)C3CCCCC3)cc2s1	.	.	32	.	?	74
SMILES	Marburg entry inh	FMDV antiviral	Cycloheximide cs	HCV inhibitor	Lassa entry inh	Shiga inhibitor
CCOc1ccc(S(=O)(=O)N(C)c2ccc(OCC(=O)NCc3ccco3)cc2)cc1	?	.	.	?	?	.
CC(C)c1ccc(N=Nc2c(O)[nH]c(=O)[nH]c2=O)cc1	/	.	.	.	/	.
O=C(Nc1ccc2c(c1)oc1ccccc12)C1CC1	?	.	46.3	10µM	.	95.3
O=C(O)CCCC(=O)Nc1ccc2c(c1)oc1ccccc12	/	.	.	?	/	.
O=C(Cn1nnc(-c2ccccc2)n1)NCc1ccco1	.	.	.	.	.	.
N#C/C(=C(/O)c1cc2ccccc2o1)c1nc2ccccc2s1	/	.	.	.	/	.
CC(C)(C)C(=O)CSc1ncnc2sc3c(c12)CCC3	.	.	44	?	.	67
COC(=O)C1=C(c2ccc(F)cc2OCc2ccccc2)C[C@@H]2CC[C@H]1N2C(=O)N1CCCC1	/	?	/	11µM	/	/
CCc1cccc(C)c1NC(=O)CSc1nnc(C)o1	.	.	.	.	?	.
